In the OligoGym collection:
Note: reference of the scale not given here.

What follows are sequences tested against C17orf64 (assay: pooled miR-30 sensor sort-seq; sequence = guide strand). Details: shRNA.
TTAAAGAATCTTTCTTGACATG gave a sensor-assay potency score (higher = more potent) of -1.34. TCTTTCTTGACATGGTCCTGGG was tested, and the sensor-assay potency score (higher = more potent) was -0.903. Sequence TTTCTTGACATGGTCCTGGGAT has a sensor-assay potency score (higher = more potent) of -0.0819. In the case of ATCTTTCTTGACATGGTCCTGG, the sensor-assay potency score (higher = more potent) is reported as -0.00122. In the case of TTCCTTTATCCTCTTCCTCTTG, the sensor-assay potency score (higher = more potent) is reported as -0.925. TTGAGTTTTGGTTTTTGAGAAA showed a sensor-assay potency score (higher = more potent) of -0.844. Work on TTTTTGATAAGGACAATTCTTT yielded a sensor-assay potency score (higher = more potent) of -0.341. Work on TGTACTTGTAAAGTCGGCGAAG yielded a sensor-assay potency score (higher = more potent) of -0.717. Sequence TTTATTCCTAATTAAGACCTGA has a sensor-assay potency score (higher = more potent) of 0.154. TTGGTGTACTTGTAAAGTCGGC gave a sensor-assay potency score (higher = more potent) of -0.519. TTCATGCCGCTGATGTTGCTGT was tested, and the sensor-assay potency score (higher = more potent) was -0.699. TTGGGCAGACTGTCTTCCCGGT gave a sensor-assay potency score (higher = more potent) of -0.108.

These sequences were tested against C17orf71 in the same assay as above. Details: shRNA.
With TTGTGTCTAAGTCTCCTTCATC the sensor-assay potency score (higher = more potent) was -0.792. In the case of TTGACTGGTAGGCACTGTGGGC, the sensor-assay potency score (higher = more potent) is reported as -0.647. For TTTGCCAACTGGACAATCCTTA, the sensor-assay potency score (higher = more potent) was 0.137. For TTTCTTGCTTAGAACTAGCTCC, the sensor-assay potency score (higher = more potent) was 0.179. Sequence TCATCTTCAGCTCTAGTCCTGA has a sensor-assay potency score (higher = more potent) of -0.0647. With TTGATGCTTCCAGAACTCGTGT the sensor-assay potency score (higher = more potent) was -0.713. For TACTTGACCATGAACTTCTGGA, the sensor-assay potency score (higher = more potent) was 0.427. With TTAGCTTCCAGTCTTTGCCAAC the sensor-assay potency score (higher = more potent) was -1.08. With TATTGTGATATAGCACAGGCGG the sensor-assay potency score (higher = more potent) was -1.08. Work on TTTAAGTTTATCAGCATCCGAA yielded a sensor-assay potency score (higher = more potent) of -0.269. TTCATCTTCAGCTCTAGTCCTG showed a sensor-assay potency score (higher = more potent) of 0.0154.
